# Results reported in PubChem BioAssay (NCATS).
# “And” between values parts separate entries of the source, which are not always exact repeats. Equal entries are not always repeated. Records with an inconclusive call do not appear. The source made the active and inactive calls. Unless noted, calls come from the whole dose curve.
# Experiments:
# [1] = target: Alpha-galactosidase A (Homo sapiens) (UniProt P06280); test: Counterscreen for Glucocerebrosidase Inhibitors: qHTS Assay for Human alpha-Galactosidase at pH 4.5 (AID 992; active = well fitted curve in the direction sought with a large enough effect; an effect the other way counts as inactive or inconclusive; note: 0% is about no effect)
# Method in brief: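 Quantitative HTS: compounds tested from 0.7 nM up to 77 uM against 2 nM enzyme with 80 uM 4-MU alpha-D-galactopyranoside. The 20 min room-temperature reaction is stopped with 1M NaOH/1M glycine, pH 10.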
# [2] = target: alpha-glucosidase (Oryza sativa, rice) (UniProt Q653V4); test: Counterscreen for Glucocerebrosidase Inhibitors: qHTS Assay for Rice alpha-Glucosidase at pH 5.0 (AID 997; active = well fitted curve in the direction sought with a large enough effect; an effect the other way counts as inactive or inconclusive;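 note: 0% = full activity with enzyme and -100% = basal without enzyme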)
# Method in brief: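 Rice alpha-glucosidase (4 nM final) with 400 uM 4-methylumbelliferyl-alpha-D-glucopyranoside in citrate buffer pH 5.0, 20 min at room temperature, stopped at pH 10; fluorescence 365/440 nm, compounds 0.7 nM–77 uM, AC50 from Hill fits.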
# [3] = target: Alpha-galactosidase (Coffea arabica) (UniProt Q42656); test: Counterscreen for Glucocerebrosidase Inhibitors: qHTS Assay for Coffee Bean alpha-Galactosidase at pH 5.9 (AID 998; active = well fitted curve in the direction sought with a large enough effect; an effect the other way counts as inactive or inconclusive;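 note: plate controls were uninhibited enzyme for no effect and no-enzyme basal signal for full effect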)
# Method in brief: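 Compounds were titrated from 0.7 nM to 77 uM against green coffee bean alpha-galactosidase (2 nM) using 80 uM fluorogenic 4-methylumbelliferyl substrate. After 20 min at room temperature, reactions were stopped at pH 10 and read by fluorescence.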
# [4] = qHTS Assay for Lipid Storage Modulators (AID 1519); conditions: Drosophila S3 cells, BODIPY lipid droplet/cell ratio, laser cytometry, cells loaded with oleic acid; note: potency is the fitted concentration of half-maximal effect; for activity change, negative = inhibition: % is set by controls: 0 for no effect and ±100 for the full control effect
# Method in brief: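 Cells seeded at 5,000 per well were treated with compounds over a concentration series and loaded with oleic acid (400 uM, as added). Lipid droplet fluorescence (488 nm excitation, 500-530 nm channel) was read by laser-scanning cytometry and normalized to 20 uM Triacsin C.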
# [5] = target: DNA repair nuclease/redox regulator APEX1 (Homo sapiens) (UniProt P27695); test: qHTS Validation Assay for Inhibitors of the Human Apurinic/apyrimidinic Endonuclease 1 (APE1) (AID 1705; active = well fitted curve in the direction sought with a large enough effect; an effect the other way counts as inactive or inconclusive;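 note: TAMRA fluorescence gain over two minutes as APE1 cuts a quenched THF abasic duplex; % is set by controls: 0 for no effect and ±100 for the full control effect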)
# Method in brief: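 Endonuclease activity of human APE1 is followed as dequenching when the enzyme incises a tetrahydrofuran abasic site in a short duplex labelled 5'-TAMRA/3'-BHQ-2 (50 nM final), after 15 min enzyme–compound preincubation at room temperature.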
# [6] = Counterscreen for APE1 Inhibitors: Fluorescent Dye Displacement Validation Assay (AID 1707; active = well fitted curve in the direction sought with a large enough effect; an effect the other way counts as inactive or inconclusive;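 note: plate controls were ThO with dsDNA and no compound for no effect and ThO without dsDNA for full effect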)
# Description: In order to distinguish true inhibitors of DNA-processing enzymes from promiscuous DNA-binding compounds among screening assay hits, we developed a homogeneous and miniaturized assay based on fluorescent dye displacement test as originally described by Tse and Boger (Accounts of Chemical Research (2004) 37: 61-69). The assay is based on the strong enhancement of fluorescence when Thiazole Orange (ThO) binds to double-stranded DNA: conversely, in the presence of a DNA-binding compound, Thiazole Orange is displaced from the DNA and its fluorescence is reduced.
# Buffer. 50 mM Tris-HCl (pH7.5) containing 50mM NaCl, 2 mM MgCl2, and 0.01% Tween-20.
# Buffer containing 250 nM ThO in columns 3 and 4 as negative control (no dsDNA).
# Reaction mixture: 250 nM ThO and 50 nM dsDNA at final concentration dispensed throughout the plate: in columns 1, 2, 5-48. Column 1 is neutral (100% activity).
# 5''TAMRA- TC ACC FTC GTA CGA CTC
# 3'' AG TGG GAG CAT GCT GAG
# where F denotes tetrahydrofuran.
# Control: Pintool transfer of control compound WB64 (W4761, Sigma-Aldrich) to column 2 of all assay plates as a two-fold 16-point dilution in duplicate (concentration range 5.75 uM - 0.175 nM).
# Four uL of reaction mixtures were dispensed to 1536-well Greiner black solid bottom plates. Compounds (23 nL) were transferred […] in order to measure the endpoint fluorescence using 480 nm excitation and 540 nm emission fluorescence protocol.
# [7] = measured here: cell count channel max response
# [8] = measured here: lipid channel max response
# Sequence of Alpha-galactosidase A (Homo sapiens) (P06280 whole entry, looked up): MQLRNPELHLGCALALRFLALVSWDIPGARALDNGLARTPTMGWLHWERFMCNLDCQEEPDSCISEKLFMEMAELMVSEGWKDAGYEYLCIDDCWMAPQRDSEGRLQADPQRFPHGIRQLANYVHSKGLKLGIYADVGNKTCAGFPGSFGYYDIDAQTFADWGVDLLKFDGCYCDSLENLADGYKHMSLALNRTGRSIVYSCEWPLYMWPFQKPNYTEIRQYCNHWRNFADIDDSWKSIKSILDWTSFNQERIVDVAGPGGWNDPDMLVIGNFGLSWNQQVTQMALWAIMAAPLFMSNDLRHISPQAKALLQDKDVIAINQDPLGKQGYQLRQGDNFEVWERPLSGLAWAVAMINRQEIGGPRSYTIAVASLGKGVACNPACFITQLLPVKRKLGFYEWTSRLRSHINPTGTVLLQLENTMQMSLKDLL
# Sequence of DNA repair nuclease/redox regulator APEX1 (Homo sapiens) (P27695 whole entry, looked up): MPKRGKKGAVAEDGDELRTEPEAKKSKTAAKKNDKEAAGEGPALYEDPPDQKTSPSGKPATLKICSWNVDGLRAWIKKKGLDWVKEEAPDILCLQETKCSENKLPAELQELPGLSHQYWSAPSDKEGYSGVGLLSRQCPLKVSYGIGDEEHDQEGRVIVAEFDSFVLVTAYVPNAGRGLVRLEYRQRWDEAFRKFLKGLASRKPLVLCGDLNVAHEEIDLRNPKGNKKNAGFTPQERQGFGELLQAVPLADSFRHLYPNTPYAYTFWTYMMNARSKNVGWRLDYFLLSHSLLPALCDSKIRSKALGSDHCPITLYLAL
# Sequence of Alpha-galactosidase (Coffea arabica) (Q42656 whole entry, looked up): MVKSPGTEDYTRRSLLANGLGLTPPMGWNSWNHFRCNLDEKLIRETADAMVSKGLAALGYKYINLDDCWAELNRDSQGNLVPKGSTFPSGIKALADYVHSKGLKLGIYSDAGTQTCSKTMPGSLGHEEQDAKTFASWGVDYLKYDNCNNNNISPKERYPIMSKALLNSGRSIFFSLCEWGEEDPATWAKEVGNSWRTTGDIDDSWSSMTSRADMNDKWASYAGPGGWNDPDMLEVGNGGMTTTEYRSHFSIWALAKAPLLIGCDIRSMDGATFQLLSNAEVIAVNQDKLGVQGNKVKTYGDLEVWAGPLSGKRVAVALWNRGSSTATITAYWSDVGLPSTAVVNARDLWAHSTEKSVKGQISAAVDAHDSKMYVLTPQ
structure (smiles),measurement,setting,value
COC(=O)C1=CCCN(C)C1,outcome,[1],inactive
same,outcome,[2],inactive
same,outcome,[3],inactive
same,"activity change, negative = inhibition",[4]; at 25.7 µM (top of the series),0.438% (inactive)
same,"activity change, negative = inhibition",[4]; at 57.5 µM (top of the series),7.06% (inactive) and -4.88% (inactive)
same,max response,[4]; [7],20.3% and 3.22% and -69.9%
same,max response,[4]; [8],21.3% and 16.2% and -73.3%
same,outcome,[5],inactive
same,outcome,[6],inactive
CCCCCCCCCCCCCCCC[n+]1ccccc1,Potency,[4],10 µM (active)
same,max response,[4]; [7],-21.8%
same,max response,[4]; [8],-114%
Clc1ccc(C(OCCN2CCCCC2)c2ccccc2)cc1 (centres undefined),"activity change, negative = inhibition",[4]; at 57.5 µM (top of the series),10.4% (inactive)
same,max response,[4]; [7],15.5%
same,max response,[4]; [8],25.9%
CN(C)C(=O)Oc1cccc([N+](C)(C)C)c1,outcome,[3],inactive
same,"activity change, negative = inhibition",[4]; at 25.7 µM (top of the series),-1.76% (inactive)
same,"activity change, negative = inhibition",[4]; at 57.5 µM (top of the series),8.87% (inactive)
same,max response,[4]; [7],2.56% and -8.73%
same,max response,[4]; [8],2.57% and 1.95%
CCC(=O)O[C@H]1CC[C@H]2[C@@H]3CCC4=CC(=O)CC[C@]4(C)[C@H]3CC[C@]12C,"activity change, negative = inhibition",[4]; at 25.7 µM (top of the series),0.757% (inactive)
same,max response,[4]; [7],2.96%
same,max response,[4]; [8],3.14%
Cc1cc(C(C)(C)C)cc(C)c1CC1=NCCN1,outcome,[3],inactive
same,"activity change, negative = inhibition",[4]; at 25.7 µM (top of the series),0.58% (inactive)
same,"activity change, negative = inhibition",[4]; at 57.5 µM (top of the series),0.173% (inactive)
same,max response,[4]; [7],-1.09% and 8.12%
same,max response,[4]; [8],3.95% and 14.5%
O=C(NC(=O)c1c(F)cccc1F)Nc1cc(Cl)c(OC(F)(F)C(F)C(F)(F)F)cc1Cl (centres undefined),"activity change, negative = inhibition",[4]; at 57.5 µM (top of the series),-23.4% (inactive)
same,max response,[4]; [7],4.92%
same,max response,[4]; [8],-17.8%
CNC(=O)Oc1ccc2c(c1)[C@]1(C)CCN(C)[C@@H]1N2C,"activity change, negative = inhibition",[4]; at 57.5 µM (top of the series),0.848% (inactive)
same,max response,[4]; [7],-15.1%
same,max response,[4]; [8],-15.5%
CN1[C@@H]2CC[C@H]1CC(OC(=O)c1cc(Cl)cc(Cl)c1)C2 (some centres undefined),outcome,[1],inactive
same,outcome,[2],inactive
same,outcome,[3],inactive
same,"activity change, negative = inhibition",[4]; at 57.5 µM (top of the series),4.19% (inactive)
same,max response,[4]; [7],20.8%
same,max response,[4]; [8],27.7%
Clc1ccc(CO/N=C(\Cn2ccnc2)c2ccc(Cl)cc2Cl)c(Cl)c1,"activity change, negative = inhibition",[4]; at 57.5 µM (top of the series),5.8% (inactive)
same,max response,[4]; [7],-2.06%
same,max response,[4]; [8],5.32%
COc1ccc(C(=O)N2CCCC2=O)cc1,outcome,[1],inactive
same,outcome,[2],inactive
same,"activity change, negative = inhibition",[4]; at 57.5 µM (top of the series),-0.445% (inactive)
same,max response,[4]; [7],21.4%
same,max response,[4]; [8],19.3%
same,outcome,[5],inactive
same,outcome,[6],inactive
OC(c1ccccc1)(c1ccccc1)C1CCNCC1,"activity change, negative = inhibition",[4]; at 25.7 µM (top of the series),-3.2% (inactive)
same,max response,[4]; [7],-4.3%
same,max response,[4]; [8],-6.81%
CC(C)[N+](C)(CCC(C(N)=O)(c1ccccc1)c1ccccc1)C(C)C,"activity change, negative = inhibition",[4]; at 25.7 µM (top of the series),-0.769% (inactive)
same,"activity change, negative = inhibition",[4]; at 57.5 µM (top of the series),9.64% (inactive)
same,max response,[4]; [7],-8.79% and 5.39%
same,max response,[4]; [8],-9.77% and 16.5%
NC(=O)CN1CCCC1=O,outcome,[1],inactive
same,outcome,[2],inactive
same,outcome,[3],inactive
same,"activity change, negative = inhibition",[4]; at 25.7 µM (top of the series),-1.06% (inactive)
same,"activity change, negative = inhibition",[4]; at 57.5 µM (top of the series),8.11% (inactive)
same,max response,[4]; [7],-2.61% and 10.4%
same,max response,[4]; [8],-4.04% and 22.9%
same,outcome,[5],inactive
same,outcome,[6],inactive
Clc1ccc(CSC(Cn2ccnc2)c2ccc(Cl)cc2Cl)cc1 (centres undefined),"activity change, negative = inhibition",[4]; at 57.5 µM (top of the series),11.1% (inactive)
same,max response,[4]; [7],-1.1%
same,max response,[4]; [8],12.4%
